# Screening data from PubChem.
# CBFb-RUNX1 inh – qHTS Assay for Compounds Blocking the Interaction Between CBF-beta and RUNX1 for the Treatment of Acute Myeloid Leukemia. Runt-related transcription factor 1 (Homo sapiens) + Core-binding factor subunit beta …. AlphaScreen CBFb-His/RUNX1-biotin binding, biochemical. Potency, µM (series often up to 59.8 µM), usual class: inhibitors. 230,000 tested, under 10 active. AID 1477, 2009
#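 AlphaScreen proximity signal reports loss of binding between His-tagged CBF-beta and biotin-labelled RUNX1, each at 30 nM. Proteins are pre-associated for 20 minutes, compounds added for 15 minutes, then beads for 90 minutes, all at ambient temperature.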
# VDR inhibitor – Inhibitors of the vitamin D receptor (VDR): qHTS; Potency, µM, most hits filed as inhibitors; hit rate 0.93% among 400,000; VDR-SRC2-3 peptide fluorescence polarization, 2 h
#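 VDR–SRC2-3 interaction, FP format. Cmpds 23 nl via pintool, brief spin, 2 h ambient incubation.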
# MBNL1 CUG block – qHTS Assay for Inhibitors of MBNL1-poly(CUG) RNA binding | Potency, µM (titrated, usually from 57.5 µM), actives largely listed as inhibitors | hit rate 0.036% among 280,000 | TR-FRET MBNL1-His/biotin-(CUG)12 binding, 665/545 ratio | Muscleblind-like protein 1 (Homo sapiens), Q9NR56; active means well fitted inhibition curve with a large enough effect in the signal ratio, with a control signal flat, not every such curve was filed as active; inconclusive means small, poorly fitted or top-dose-only effect, or effect the other way, or a change in a side signal; inactive means no such curve, though single readings can be large or run the other way; the % refers to the signal ratio
#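 TR-FRET readout: Ex 340 nm, 665/545 nm emission ratio, normalized to buffer-only (basal) and MBNL1-(CUG)12 controls. Complex of MBNL1-His with Biotin-(CUG)12, compounds 92 nM–58 uM, incubated 60 min at room temperature.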
# PLK1 PBD block – qHTS for Inhibitors of PLK1-PDB (polo-like kinase 1 - polo-box domain): Primary Screen. Potency, µM, hits mostly inhibitors. Plk1 PBD binding of FITC phosphopeptide, fluorescence polarization. hit rate 2.8% among 360,000; further: series mostly up to about 57 µM; nearly all actives have a fitted effect of over 65% in size
# Target sequence (P53350 whole entry, looked up, the tested form may be a part): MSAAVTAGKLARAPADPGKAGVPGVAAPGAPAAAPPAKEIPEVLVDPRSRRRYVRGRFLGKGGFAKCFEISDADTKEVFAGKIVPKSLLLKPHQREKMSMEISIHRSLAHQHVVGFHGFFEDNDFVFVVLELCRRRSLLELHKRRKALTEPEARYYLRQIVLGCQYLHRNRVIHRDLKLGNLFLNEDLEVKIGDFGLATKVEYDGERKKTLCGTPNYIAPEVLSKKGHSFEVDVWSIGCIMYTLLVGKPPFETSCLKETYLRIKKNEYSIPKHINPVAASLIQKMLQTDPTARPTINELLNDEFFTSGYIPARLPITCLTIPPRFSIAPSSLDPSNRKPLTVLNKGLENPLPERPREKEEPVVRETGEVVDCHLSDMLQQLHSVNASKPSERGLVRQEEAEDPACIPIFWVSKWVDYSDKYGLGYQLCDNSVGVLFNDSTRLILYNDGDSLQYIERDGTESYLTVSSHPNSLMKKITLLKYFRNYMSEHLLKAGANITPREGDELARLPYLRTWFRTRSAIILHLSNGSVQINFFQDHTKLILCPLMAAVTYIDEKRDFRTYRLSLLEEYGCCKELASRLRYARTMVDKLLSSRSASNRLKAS
# KCNH2 3.1 inh – qHTS for Inhibitors of KCHN2 3.1: Mutant qHTS; Potassium voltage-gated channel subfamily H member 2, brain isoform KCNH2 3.1 (human); U2OS KCNH2 3.1, thallium flux FluxOr; hits give low values; activity change, % (tested at about 1.8 µM); hit rate 0.95% among 340,000; AID 720553, 2013;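 active means maximum activity change below -70%; inconclusive means maximum activity change from -70% to -50%; inactive means maximum activity change above -50%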;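 further: thallium influx rate constant from kinetic fluorescence after stimulation buffer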
#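 Steps: virus added to U2OS suspension (4 h, RT, dark); medium with 10% FBS added, cells plated, 37 C overnight; FluxOr/Red40 loading buffer 45 min RT; stimulation buffer, 2 min kinetic read; rate constant normalized.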
# KCNH2 WT inh – qHTS for Inhibitors of KCHN2 3.1: Wildtype qHTS; Voltage-gated inwardly rectifying potassium channel KCNH2 (Homo sapiens), Q12809; U2OS, BacMam KCNH2, thallium flux FluxOr; hits give low values; activity change, % at 1.84 µM; hit rate 0.37% among 340,000; AID 720551, 2013;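 active means maximum activity change below -70%; inconclusive means maximum activity change between -70% and -50%; inactive means maximum activity change above -50%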
#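 U2OS cells were transduced with wild-type KCNH2 virus (2.03 x 10^8 / mL) for 4 h at room temperature, then cultured overnight at 37 C. Thallium flux was read with FluxOr dye. Rate constants were normalized to DMSO controls.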
# TbPYK inh – qHTS of Trypanosoma Brucei Inhibitors: Confirmatory Assay for Cherry-picked Compounds; recombinant TbPYK, Kinase-Glo ATP luminescence; hit rate 67% among 890; shares compounds with PLK1 PBD block; AID 720569, 2013; Potency, µM (doses to about 76.9 µM), usual class: inhibitors; further: nearly all actives have a fitted effect of over 70% in size
# TbPYK orthogonal – qHTS of Trypanosoma Brucei Inhibitors: Orthogonal Assay for Cherry-picked Compounds; Potency, µM (top dose mostly 76.9 µM), usual class: inhibitors; shares compounds with PLK1 PBD block; AID 720584, 2013; hit rate 62% among 890; recombinant TbPYK, ADP-Glo luminescence, 60 min; further: nearly all actives have a fitted effect of over 75% in size
# Hits are given with their value; 0 = inactive; ? = inconclusive; - = no result given; [ ] = remark or other dose. Shown are actives, neighbours in structure and some others; about 3.8% of the full set was active somewhere. Unless noted, the call rests on the fitted dose curve; in most records, active means well fitted curve in the direction sought with a large enough effect; inconclusive means small, poorly fitted or top-dose-only effect, or another doubt; inactive means no such curve, though single readings can be large; an effect the other way counts as inactive or inconclusive.
SMILES,CBFb-RUNX1 inh,VDR inhibitor,MBNL1 CUG block,PLK1 PBD block,KCNH2 3.1 inh,KCNH2 WT inh,TbPYK inh,TbPYK orthogonal
OCc1ccccc1-c1nc(NCc2ccccc2)nc2ccsc12,-,-,-,?,-,-,?,?
COc1ccc(/C=N/NC(=O)c2ccn[nH]2)cc1CN1CCOCC1,0,0,0,0,0,0,-,-
CC(=O)C1=C(C)NC(SCC(=O)c2ccc(F)cc2)=C(C#N)C1CC(C)C (stereo unspecified),0,0,0,?,0,0,1.1µM,1.8µM
O=C1c2ccccc2C(=O)N1CCCc1nc(-c2ccc(Cl)cc2)no1,0,0,0,0,0,0,-,-
COC(=O)c1cc2oc(C)cc2n1Cc1cccc(Cl)c1,-,0,-,-,-,-,-,-
CCOc1ccccc1-n1c(=S)sc2c(=O)n(-c3ccccc3)c(=S)[nH]c21,0,0,?,0,0,0,11.2µM,11.2µM
O=C(c1ccccc1)c1ccccc1N1C(=O)C=CC1=O,0,25µM,0,3.4µM,0,0,4µM,4µM
COc1ccc2cc(C#N)c(=O)oc2c1,0,0,-,-,-,-,-,-
CC(=O)C1=C(C)NC(SCC(N)=O)=C(C#N)C1C (stereo unspecified),0,?,0,21µM,0,0,?,?
O=C(c1ccc2ncsc2c1)N1CCCCC1,-,0,0,0,0,0,?,?
COc1ccccc1N(C(C)=O)C1=C(Cl)C(=O)c2ccccc2C1=O,-,-,-,2.99µM,0,0,0,0.794µM
O=C(CSc1cn[nH]n1)Nc1cccc(C(=O)O)c1,-,44.7µM,0,4.23µM,0,0,14.1µM,35.5µM
Cc1ccc(NC(=O)NC(=O)CN2CCN(c3ccc(O)cc3)CC2)c(C)c1,-,0,0,0,0,0,11µM,5.6µM
CC(C)C(=O)c1cc2c(cc1NC(=O)c1ccccc1F)OCCO2,-,0,-,-,-,-,-,-
COCCN(C(=S)Nc1c(C)cccc1C)C(C)c1cccnc1 (stereo unspecified),0,0,0,0,0,0,-,-
Cn1c(N=Nc2ccc(N3CCOCC3)cc2)[n+](C)c2ccccc21,0,?,0,0,0,0,16µM,0
CCN1/C(=C/c2ccc3ccccc3[n+]2CC)C=Cc2ccccc21,?,0,?,0,0,0,11µM,?
COC(=O)C1=C(C)NC(=O)NC1c1ccc(-c2ccc(F)cc2)o1 (stereo unspecified),0,?,0,0,0,0,-,-
NCCCC[C@H](NC(=O)[C@H](CS)NC(=O)[C@@H](N)Cc1cnc[nH]1)C(=O)N[C@@H](Cc1ccccc1)C(=O)N[C@@H](Cc1c[nH]c2ccccc12)C(=O)N[C@@H](Cc1c[nH]c2ccccc12)C(=O)O,0,0,-,-,-,-,-,-
O=S(=O)(c1ccc(-c2csc(=Nc3ccc(OC(F)(F)Cl)cc3)n2CCCO)cc1)N1CCCC1,-,0,-,-,-,-,-,-
COc1ccc2c(c1)c1c(c(=O)n(-c3ccccc3C)c(=O)n1C)n2C,-,0,-,-,-,-,-,-
Cc1cccc(N=C2NC(=O)/C(=C/C=C/c3ccco3)S2)c1,?,?,0,?,0,0,-,-
CCN(CCCCO)c1nc(C)nc2c1c(C)c(C)n2-c1c(C)cc(C)cc1C,0,?,-,-,-,-,-,-
CC(C)(O)C1Cc2cc(/C=C/C(=O)O)c(O)cc2O1 (stereo unspecified),0,?,0,3µM,0,0,13µM,14µM
CCCC(=O)NC1=C(Cl)C(=O)c2ccccc2C1=O,-,7.94µM,-,2.99µM,0,0,7.08µM,7.08µM
SMILES,CBFb-RUNX1 inh,VDR inhibitor,MBNL1 CUG block,PLK1 PBD block,KCNH2 3.1 inh,KCNH2 WT inh,TbPYK inh,TbPYK orthogonal
COc1cccc(C2/C(=C(/O)c3ccc4c(c3)CC(C)O4)C(=O)C(=O)N2CCCn2ccnc2)c1 (stereo unspecified),-,0,0,0,0,0,-,-
O=C(/C=C/c1ccc(-c2ccccc2[N+](=O)[O-])o1)c1ccco1,0,?,?,0,0,0,-,-
COc1ccc(/C=C2/C(=O)ON=C2C)cc1Br,-,?,0,1.9µM,0,0,?,?
Cc1ccc(S(=O)(=O)N(CC(O)CN2CCCCC2)c2ccccc2)cc1 (stereo unspecified),0,0,0,0,0,0,-,-
CC[C@H](C)[C@@H](NC(=O)O[C@@H]1C(=O)c2ccc(OC)cc2O[C@H]1c1ccc2c(c1)OCO2)C(=O)OC,0,0,-,-,-,-,-,-
COc1ccccc1NC(=O)CSc1nnc2c(n1)[nH]c1ccccc12,-,0,-,-,-,-,-,-
Cc1ccnc(NC(=S)N2CCN(c3cccc(C(F)(F)F)c3)CC2)c1,-,0,0,0,0,0,2.2µM,2.8µM
Cc1ccc(/C=C2/NC(=O)N(Cc3ccccc3F)C2=O)o1,0,79.4µM,0,0,0,0,?,35.5µM
COc1ccc(N2C(=O)CC(Sc3ncn[nH]3)C2=O)c(OC)c1 (stereo unspecified),0,0,0,29.9µM,0,0,?,?
COc1ccc(C2NC(=O)c3sc(=S)n(-c4ccccc4)c3N2)cc1 (stereo unspecified),0,79.4µM,?,?,0,0,7.08µM,12.6µM
